Nrf2 activator – activates Nrf2 signaling. Potency, µM (titrated, usually from 46.1 µM), inactives show at the highest dose activation, most hits filed as activators. 0.31% of 410,000 active. AID 624171. AREc32 ARE-luciferase reporter (MCF7-derived line), luminescence, 24 h; further: % of control where 0% means no effect; nearly all actives have a fitted effect of over 65% in size
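Nrf2 activation is followed as ARE-luciferase induction in the AREc32 line after one day of compound treatment; luminescence is read with Steady-Glo.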
ATXN2 expr inh – inhibitors of ATXN2 expression; 0.72% of 360,000 active; AID 1745845; Potency, µM (doses to about 57 µM), inactives show at the top dose activity change, negative = inhibition, usual class: inhibitors; HEK-293 ATXN2-luciferase reporter, luminescence, 24 h; further: on the % scale 0 is the no-effect control and ±100 the full control effect; nearly all actives have a fitted effect of over 55% in size
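qHTS (up to 57 uM final) was run with 24 h compound exposure of reporter cells at 37 °C. Each well was multiplexed: SteadyGlo luminescence measured ATXN2-luciferase expression after a fluorogenic Gly-Phe-AFC viability readout (25 uM final).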
ATXN viability – reduces viability in counter-screen for ATXN expression inhibitors. S2 cells (HEK-293 line with an ATXN2-luciferase reporter) viability, CellTiter-Fluor protease fluorescence, 24 h. Potency, µM (doses to about 56.7 µM), hits mostly cytotoxic. 0.49% of 400,000 active. AID 651635; further: nearly all actives have a fitted effect of over 40% in size
A549 tox – A549 cytotoxicity, counter-screen for Nrf2 inhibitors; A549 ARE-Fluc cells, CellTiter-Fluor viability, 18-24 h; Potency, µM (doses to about 46 µM), for the others: at the top dose activity change, negative = cytotoxicity, actives largely listed as inhibitors; 0.16% of 390,000 active; AID 504648; further: on the % scale 0 is the no-effect control and ±100 the full control effect
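A549 ARE-Fluc cells in 5% FBS OPTI-MEM, 5000 cells/well, rested 2 h then exposed to compounds in concentration-response for 18-24 h at 37 °C. Viability by CellTiter-Fluor fluorescence (Ex 405/Em 525) after 30 min; luciferase luminescence (BugLite, 15 min, RT) read afterwards.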
Nrf2 block – blocks Nrf2 signaling. A549 ARE-Fluc reporter, luciferase luminescence, 18-24 h. Potency, µM (top dose mostly 46 µM), inactives show at the highest dose activity change, negative = inhibition, most hits filed as inhibitors. AID 504444. 2.1% of 360,000 active; further: on the % scale 0 is the no-effect control and ±100 the full control effect; nearly all actives have a fitted effect of over 60% in size
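Nrf2 activity is the BugLite luminescence, read 15 min after reagent at room temperature, following CellTiter-Fluor cytotoxicity readout (30 min, 37C). Compound titrations were applied for 18-24 h to 5000 A549 ARE_Fluc cells/well in 5% FBS OPTI-MEM.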
* = called active by the depositor; i = inactive; ? = inconclusive; · = no result given; [ ] = another dose, or the depositor's remark. Only some compounds are listed: those with a hit (about 2.9% of all), similar ones and a draw of the others. The call rests on the fitted dose curve; in most records, active means well fitted curve in the direction sought with a large enough effect; inconclusive means small, poorly fitted or top-dose-only effect, or another doubt; inactive means no such curve, though single readings can be large; an effect the other way counts as inactive or inconclusive. Potency means the concentration at half of the fitted maximal effect.

SMILES	Nrf2 activator	ATXN2 expr inh	ATXN viability	A549 tox	Nrf2 block
CN(C)S(=O)(=O)Oc1ccsc1C(=O)Nc1ccc(C(F)(F)F)cc1	?	12%[11.3 µM]	i	4%	-12%
Cc1[nH]c2ccccc2c(=O)c1C(=O)/C=C/c1ccccc1	?	11µM*	14µM*	?	18µM*
C=CC(=O)Nc1cccc(Oc2ccnc3[nH]ccc23)c1	9%	-33%	8.9µM*	?	-11%
CC(=O)Nc1ccc(C(=O)Nc2ccc3c(c2)N(C2CCCC2)C(=O)c2ccccc2S3)cc1	7%	-27%	?	-10%	·
C=CC1CN2CCC1CC2[C@@H](O)c1ccnc2ccc(OC)cc12 (some centres not stated)	·	·	·	-1%	6%
Cc1ccc(C(=O)Nc2cccc(-c3nc(CNC(=O)C4CCCCC4)c(C)o3)c2)s1	·	·	i	·	·
O=C(O)CSCC(=O)N1CCN(c2ccnc3cc(Cl)ccc23)CC1	-1%	2%	i	-9%	-7%
CCC(=O)Nc1cccc(C(=O)/C=C/c2cc(Br)ccc2OC)c1	?	16µM*	18µM*	-14%	-6%
CC1CN(S(=O)(=O)c2cccc(C(=O)Nc3ccccc3N3CCCC3)c2)CC(C)O1 (configuration not stated)	4%	-24%	i	-12%	23µM*
COc1ccc2c(c1)c(C(C)=O)c(C)n2CCc1ccc(OC)c(OC)c1	0%	-8%	i	-4%	-20%
C[C@@]12CCC[C@H]1[C@@H]1CC[C@H]3C[C@@H](O)CC[C@]3(C)[C@H]1CC2	·	12%	25µM*	·	·
CCn1c(C)cs/c1=N\S(=O)(=O)c1ccccc1	-1%	7%	i	?	-1%
Cc1[nH]n(-c2ccccc2)c(=O)c1C(=O)c1ccccc1	0%	-7%	i	?	?
O=C(CSc1ccc(-c2cccs2)nn1)Nc1ccccc1	5%	-8%	i	0%	18µM*
COc1cc(CN2CCOc3ccc(C(O)c4cccnc4)cc3C2)cc(OC)c1 (configuration not stated)	·	·	i	·	·
CCOC(=O)c1ccc(N2C(=O)c3[nH]nc(-c4ccc(C)cc4)c3C2c2cccc(F)c2)cc1 (configuration not stated)	0%	?	?	-18%	21µM*
O=C(Nc1nc(-c2cccnc2)cs1)c1cccc([N+](=O)[O-])c1	3%	-3%	i	2%	?
CCCn1c(SCC(=O)Nc2nc3c(s2)CCCC3)nc2c1c(=O)n(C)c(=O)n2C	0%	·	·	-11%	1%
COc1ccc(N2CCN(c3ncnc4onc(-c5ccc(F)cc5)c34)CC2)cc1	1%	1%	i	4%	-4%
CC(=O)N1CCc2c(sc3c2c(=O)n(CCc2ccccc2)c(=O)n3Cc2ccc(Cl)cc2)C1	0%	?	?	-23%	?
CC(C)(C)S(=O)N1Cc2cc(C(=O)NCc3ccc(Oc4ccccc4)cc3)nc(-c3cccc(-c4cc5ccccc5o4)c3)c2[C@H]1CCO (some centres not stated)	1%	?	·	·	·
O=C(Nc1ccc(-c2nnc3n2CCCCC3)cc1)c1cc2ccccc2o1	1%	·	i	-5%	-27%
COc1ccc(NC(=O)C(OC(=O)CNC(=O)c2ccccc2)c2ccccc2)c(C)c1 (configuration not stated)	·	·	·	-1%	26%
CC(=O)c1[nH]c(C)c(C(=O)N2CCCC(Nc3cccc(F)c3)C2)c1C (configuration not stated)	0%	3%	i	-7%	1%
Nc1[nH]c2cc([N+](=O)[O-])ccc2c1-c1ccccn1	3%	-27%	?	13µM*	-24%
SMILES	Nrf2 activator	ATXN2 expr inh	ATXN viability	A549 tox	Nrf2 block
CC(=O)NC(c1ccco1)c1cc(Cl)c2cccnc2c1O (configuration not stated)	-1%	8.9µM*	?	·	·
CCOC(=O)CN[C@@H](C(=O)N1CC[C@H]1C(=O)NCc1ccc(/C(N)=N/O)cc1)C1CCCCC1	·	·	i	·	·
O=C(CN1CCN(c2ccccn2)CC1)Nc1cccc(S(=O)(=O)N2CCCC2)c1	-1%	·	i	-4%	12µM*
Cc1ccc(C)c(CN2C[C@H](Sc3ccccn3)C[C@H]2C(=O)Nc2ccc3sc(C)nc3c2)c1	·	·	i	·	·
COc1ccc(/C=N\NC(=O)COc2ccc(C(C)(C)C)cc2)cc1Cn1nc(C)cc1C	14%	-38%	i	15µM*	·
CCc1cc[n+](C2=C([O-])c3ccccc3C(=O)/C2=N\S(=O)(=O)c2cccs2)cc1	-2%	?	?	?	18µM*
CS(=O)(=O)N1CCN(c2ccccc2NC(=O)c2ccc([N+](=O)[O-])o2)CC1	8.9µM*	-37%	?	0%	-14%
c1ccc(Cc2nnc(N3CCCCC3)c3ccccc23)cc1	2%	-20%	i	?	18µM*
Cc1csc(CNc2ncnc3ccc(-c4ccc5c(c4)OCCO5)cc23)c1	2%	0%	i	3%	-7%
CC(=O)c1c(C)oc2ccc(N(C(C)=O)S(=O)(=O)c3ccc(F)cc3C)cc12	-1%	-26%	?	-1%	?
Cc1ccc(NC(=O)c2ccc(NS(=O)(=O)/C=C/c3ccccc3)cc2)nc1	2%	-4%	i	-7%	21µM*
CCC(C)NC(=O)c1sc2nc(C)c(C(=O)Nc3ccc(C)cc3C)c(-c3ccc(NC(C)=O)cc3)c2c1N (configuration not stated)	0%	-19%	i	?	-18%
Cc1ccc(NC(=O)CN(C)S(=O)(=O)c2ccc3nc(C)sc3c2)c(C)c1	3%	·	·	-1%	16%
CC(C)(C)NC(=O)C(c1ccc(-c2ccccc2)cc1)N(C[C@H]1CC[C@@H]([C@@H]2CC[C@H](CO)O2)O1)C(=O)c1ccc(-c2ccccc2)cc1 (some centres not stated)	0%	?	·	?	?
COc1ccc(CCNC(=O)c2ccc(Cl)c(S(=O)(=O)N(C)c3ccccc3)c2)cc1	0%	-34%	i	-24%	18µM*
Cc1ccccc1NC(=S)NCCSc1ccc(Cl)cc1	-1%	-18%	i	-21%	23µM*
Cc1ccc(S(=O)(=O)N2C[C@@H]3[C@H]4CC[C@H](C4)[C@@H]3[C@@H](C)[C@@H]2c2cn(Cc3ccccc3)c3ncccc23)cc1	3%	-19%	i	0%	21µM*
CC(=O)NC(c1cc(Cl)c2cccnc2c1O)C1CC1 (configuration not stated)	-3%	8.9µM*	3.2µM*	5%	20%
Cc1cc(/C=C2\SC(=S)N(C)C2=O)c(C)n1-c1cccc(O)c1	0%	44%	i	?	14%
O=C(NCC1Cc2cc(-c3cncnc3)cc(Cl)c2O1)c1cccc(Cn2cccn2)c1 (configuration not stated)	·	·	i	·	·
Cc1ncc2c(c1CNC(=O)c1ccc3c(c1)OCO3)CCN(C(=O)c1cccc(-n3cccn3)c1)C2	·	·	i	·	·

High-throughput results (PubChem)
